# Laboratory results reported in PubChem BioAssay AID1159580 (chemical genetic matrix, 2015).
# The campaign covered roughly 5,500 compounds. About 2,000 (36%) were called active. Inconclusive results (about 18%) are left out. The list shows a part of the results. Unmarked numbers belong to inactive results. Rule as the data show it: active = normalized growth mostly below about 0.91 (no sharp cut-off); inconclusive = no clear call, values can overlap the other calls; inactive = mostly above about 0.92.
# Assay: chemical genetic growth profiling, strain panel (AID 1159580);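 also: tested at 20 µM; growth read once vehicle control cultures reached saturation at 30 °C; 1 = growth at the plate median or of vehicle wells; lower values mean less growth of the strain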
# Settings: S. cerevisiae deletion strains, growth OD
structure (smiles),measurement,setting,value
Cc1cc(=O)c2c(O)c3c(cc2o1)OCC(C)CC3 (centres undefined),normalized growth,"locus YBR021W, strain FUR4, active compounds read low",0.993
same,normalized growth,"locus YBR229C, strain ROT2, active compounds read low",0.981
same,normalized growth,"locus YCL029C, strain bik1, active compounds read low",0.912
same,normalized growth,"locus YDL035C, strain GPR1, active compounds read low",0.954
same,normalized growth,"locus YDL074C, strain BRE1, active compounds read low",0.818
same,normalized growth,"locus YDL101C, strain DUN1, active compounds read low",0.898
same,normalized growth,"locus YDL185W, strain tfp1, active compounds read low",0.915
same,normalized growth,"locus YDL192W, strain arf1, active compounds read low",0.848 (active)
same,normalized growth,"locus YDR101C, strain arx1, active compounds read low",0.896 (active)
same,normalized growth,"locus YDR162C, strain NBP2, active compounds read low",0.885
same,normalized growth,"locus YDR318W, strain mcm21, active compounds read low",0.858 (active)
same,normalized growth,"locus YDR388W, active compounds read low",0.909 (active)
same,normalized growth,"locus YDR502C, strain sam2, active compounds read low",0.858 (active)
same,normalized growth,"locus YER110C, active compounds read low",0.893 (active)
same,normalized growth,"locus YER155C, strain BEM2, active compounds read low",0.849 (active)
same,normalized growth,"locus YER167W, strain BCK2, active compounds read low",0.961
same,normalized growth,"locus YGL078C, strain dbp3, active compounds read low",0.936
same,normalized growth,"locus YGL086W, strain mad1, active compounds read low",0.846 (active)
same,normalized growth,"locus YGL248W, strain PDE1, active compounds read low",0.881 (active)
same,normalized growth,"locus YGR078C, strain PAC10, active compounds read low",0.8 (active)
same,normalized growth,"locus YGR135W, strain pre9, active compounds read low",0.806 (active)
same,normalized growth,"locus YGR252W, strain gcn5, active compounds read low",0.689 (active)
same,normalized growth,"locus YHR079C, strain IRE1 (second series), active compounds read low",0.925 (active)
same,normalized growth,"locus YHR094C, strain hxt1, active compounds read low",0.926
same,normalized growth,"locus YHR129C, strain ARP1, active compounds read low",0.926
same,normalized growth,"locus YHR200W, strain rpn10, active compounds read low",0.868 (active)
same,normalized growth,"locus YIL066C, strain RNR3, active compounds read low",0.941
same,normalized growth,"locus YIL073C, strain SPO22, active compounds read low",0.796
same,normalized growth,"locus YIL125W, strain kgd1, active compounds read low",0.924 (active)
same,normalized growth,"locus YIR030C, strain dcg1, active compounds read low",0.912 (active)
same,normalized growth,"locus YJL095W, strain BCK1, active compounds read low",0.815
same,normalized growth,"locus YJL134W, strain LCB3, active compounds read low",0.969
same,normalized growth,"locus YJL168C, strain set2, active compounds read low",0.914 (active)
same,normalized growth,"locus YJL187C, strain SWE1 (second series), active compounds read low",0.908
same,normalized growth,"locus YJR043C, strain POL32, active compounds read low",0.966
same,normalized growth,"locus YKL009W, strain mrt4, active compounds read low",0.897
same,normalized growth,"locus YKL068W, active compounds read low",0.921 (active)
same,normalized growth,"locus YKL085W, strain MDH1 (second series), active compounds read low",0.942
same,normalized growth,"locus YKL085W, strain MDH1, active compounds read low",0.942
same,normalized growth,"locus YKR001C, strain vps1, active compounds read low",0.797 (active)
same,normalized growth,"locus YLR039C, strain RIC1, active compounds read low",0.673 (active)
same,normalized growth,"locus YLR058C, strain SHM2, active compounds read low",0.926
same,normalized growth,"locus YLR102C, strain apc9, active compounds read low",0.928
same,normalized growth,"locus YLR268W, strain sec22, active compounds read low",0.914
same,normalized growth,"locus YLR371W, strain rom2, active compounds read low",0.821 (active)
same,normalized growth,"locus YLR418C, strain cdc73, active compounds read low",0.591 (active)
same,normalized growth,"locus YML016C, strain PPZ1, active compounds read low",0.976
same,normalized growth,"locus YML032C, strain rad52, active compounds read low",0.881 (active)
same,normalized growth,"locus YML124C, strain tub3, active compounds read low",0.91 (active)
same,normalized growth,"locus YMR078C, strain ctf18, active compounds read low",0.899 (active)
same,normalized growth,"locus YMR223W, strain ubp8, active compounds read low",0.879 (active)
same,normalized growth,"locus YMR307W, strain GAS1, active compounds read low",0.588 (active)
same,normalized growth,"locus YNL067W, strain RPL9B, active compounds read low",0.919
same,normalized growth,"locus YNL153C, strain GIM3, active compounds read low",0.704 (active)
same,normalized growth,"locus YNL233W, strain BNI4, active compounds read low",0.826 (active)
same,normalized growth,"locus YNL250W, strain rad50, active compounds read low",0.902
same,normalized growth,"locus YNL271C, strain bni1, active compounds read low",0.922
same,normalized growth,"locus YNL298W, strain CLA4, active compounds read low",0.929
same,normalized growth,"locus YNL307C, strain MCK1, active compounds read low",0.719 (active)
same,normalized growth,"locus YNL322C, strain KRE1, active compounds read low",0.923 (active)
same,normalized growth,"locus YNR052C, strain pop2, active compounds read low",0.932
same,normalized growth,"locus YOL012C, strain htz1",1.02
same,normalized growth,"locus YOL147C, strain pex11, active compounds read low",0.887 (active)
same,normalized growth,"locus YOR061W, strain CKA2, active compounds read low",0.98
same,normalized growth,"locus YOR069W, strain VPS5, active compounds read low",0.96
same,normalized growth,"locus YOR136W, strain idh2, active compounds read low",0.915 (active)
same,normalized growth,"locus YOR144C, strain elg1, active compounds read low",0.91 (active)
same,normalized growth,"locus YOR184W, strain ser1, active compounds read low",0.725 (active)
same,normalized growth,"locus YOR316C, strain cot1, active compounds read low",0.918 (active)
same,normalized growth,"locus YPR119W, strain clb2, active compounds read low",0.914 (active)
same,normalized growth,"locus YPR141C, strain kar3, active compounds read low",0.918
same,normalized growth,"locus YPR163C, strain tif3, active compounds read low",0.855 (active)
same,normalized growth,"locus YPR167C, strain met16, active compounds read low",0.868 (active)
same,normalized growth,"strain wtn01, active compounds read low",0.897 (active)
